# Screen size: about 5,500 compounds; about 2,000 (36%) were called active. Inconclusive results (about 18%) are left out. The list shows a part of the results. Unmarked numbers belong to inactive results. Rule as the data show it: active = normalized growth mostly below about 0.91 (no sharp cut-off); inconclusive = no clear call, values can overlap the other calls; inactive = mostly above about 0.92.
# Assay: chemical genetic growth profiling, strain panel (AID 1159580);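 also: tested at 20 µM; growth read once vehicle control cultures reached saturation at 30 °C; 1 = growth at the plate median or of vehicle wells; lower values mean less growth of the strain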
# Settings: S. cerevisiae deletion strains, growth OD
# [1] = locus YDL101C, strain DUN1, active compounds read low
# [2] = locus YHR030C, strain SLT2, active compounds read low
smiles,measurement,setting,value
O=C(N/N=C\c1cc(Br)ccc1O)c1ccccc1Oc1ccccc1,normalized growth,"locus YAR019C, strain CDC15, active compounds read low",0.963
same,normalized growth,"locus YBL105C, strain PKC1, active compounds read low",0.976
same,normalized growth,"locus YBR135W, strain CKS1, active compounds read low",0.981
same,normalized growth,"locus YBR136W, strain MEC1, active compounds read low",0.963
same,normalized growth,"locus YBR160W, strain CDC28, active compounds read low",0.973
same,normalized growth,"locus YDL017W, strain CDC7, active compounds read low",0.969
same,normalized growth,"locus YDL028C, strain MPS1, active compounds read low",0.96
same,normalized growth,[1],0.97
same,normalized growth,"locus YDL108W, strain KIN28, active compounds read low",0.971
same,normalized growth,"locus YDL132W, strain cdc53, active compounds read low",0.966
same,normalized growth,"locus YDL214C, strain PRR2, active compounds read low",0.932
same,normalized growth,"locus YDR052C, strain DBF4, active compounds read low",0.97
same,normalized growth,"locus YDR054C, strain cdc34, active compounds read low",0.968
same,normalized growth,"locus YDR226W, strain ADK1, active compounds read low",0.972
same,normalized growth,"locus YDR477W, strain SNF1, active compounds read low",0.943
same,normalized growth,"locus YER123W, strain YCK3, active compounds read low",0.879
same,normalized growth,"locus YER133W, strain GLC7, active compounds read low",0.955
same,normalized growth,"locus YFL009W, strain cdc4, active compounds read low",0.964
same,normalized growth,"locus YFL029C, strain CAK1, active compounds read low",0.953
same,normalized growth,"locus YFR003C, strain YPI1, active compounds read low",0.969
same,normalized growth,"locus YFR019W, strain FAB1, active compounds read low",0.953
same,normalized growth,"locus YFR028C, strain CDC14, active compounds read low",0.965
same,normalized growth,"locus YGR040W, strain KSS1, active compounds read low",0.942
same,normalized growth,"locus YGR052W, strain FMP48, active compounds read low",0.954
same,normalized growth,"locus YGR092W, strain DBF2, active compounds read low",0.914
same,normalized growth,[2],0.854
same,normalized growth,"locus YHR079C, strain IRE1, active compounds read low",0.885
same,normalized growth,"locus YHR082C, strain KSP1, active compounds read low",0.924
same,normalized growth,"locus YHR205W, strain SCH9, active compounds read low",0.838
same,normalized growth,"locus YIL147C, strain SLN1, active compounds read low",0.949
same,normalized growth,"locus YJL095W, strain BCK1, active compounds read low",0.846
same,normalized growth,"locus YJL128C, strain PBS2, active compounds read low",0.928
same,normalized growth,"locus YJL157C, strain FAR1, active compounds read low",0.955
same,normalized growth,"locus YJR016C, strain ILV3, active compounds read low",0.979
same,normalized growth,"locus YJR066W, strain TOR1 (second series), active compounds read low",0.901
same,normalized growth,"locus YJR066W, strain TOR1, active compounds read low",0.953
same,normalized growth,"locus YKL048C, strain ELM1, active compounds read low",0.915
same,normalized growth,"locus YKL067W, strain YNK1, active compounds read low",0.923
same,normalized growth,"locus YKL101W, strain HSL1, active compounds read low",0.89
same,normalized growth,"locus YKL193C, strain SDS22, active compounds read low",0.972
same,normalized growth,"locus YKL203C, strain TOR2, active compounds read low",1
same,normalized growth,"locus YLR113W, strain HOG1, active compounds read low",0.694 (active)
same,normalized growth,"locus YLR133W, strain CKI1, active compounds read low",0.916
same,normalized growth,"locus YLR403W, strain SFP1, active compounds read low",0.927
same,normalized growth,"locus YML070W, strain DAK1, active compounds read low",0.888
same,normalized growth,"locus YMR001C, strain CDC5, active compounds read low",0.972
same,normalized growth,"locus YMR205C, strain PFK2 (second series), active compounds read low",0.919
same,normalized growth,"locus YMR277W, strain FCP1, active compounds read low",0.98
same,normalized growth,"locus YNL006W, strain LST8, active compounds read low",0.977
same,normalized growth,"locus YNL020C, strain ARK1, active compounds read low",0.935
same,normalized growth,"locus YNL161W, strain CBK1, active compounds read low",0.982
same,normalized growth,"locus YNL183C, strain NPR1, active compounds read low",0.883
same,normalized growth,"locus YNL207W, strain RIO2, active compounds read low",0.976
same,normalized growth,"locus YNL222W, strain SSU72, active compounds read low",0.969
same,normalized growth,"locus YNL307C, strain MCK1 (second series), active compounds read low",0.912
same,normalized growth,"locus YOL078W, strain AVO1, active compounds read low",0.98
same,normalized growth,"locus YOL136C, strain PFK27, active compounds read low",0.909
same,normalized growth,"locus YOR061W, strain CKA2, active compounds read low",0.939
same,normalized growth,"locus YOR119C, strain RIO1, active compounds read low",0.97
same,normalized growth,"locus YOR231W, strain MKK1, active compounds read low",0.892
same,normalized growth,"locus YOR329C, strain SCD5, active compounds read low",0.968
same,normalized growth,"locus YPL031C, strain PHO85, active compounds read low",0.94
same,normalized growth,"locus YPL153C, strain RAD53, active compounds read low",0.934
same,normalized growth,"locus YPL204W, strain HRR25, active compounds read low",0.94
same,normalized growth,"locus YPL209C, strain IPL1, active compounds read low",0.974
same,normalized growth,"locus YPL256C, strain CLN2, active compounds read low",0.764 (active)
same,normalized growth,"locus YPR025C, strain CCL1, active compounds read low",0.969
same,normalized growth,"locus YPR106W, strain ISR1, active compounds read low",0.976
same,normalized growth,"locus YPR111W, strain DBF20, active compounds read low",0.947
same,normalized growth,"strain NNK1, active compounds read low",0.959
same,normalized growth,"strain TSCII, active compounds read low",0.972
Nc1ccccc1C(=O)N/N=C\c1cccc2ccccc12,normalized growth,"locus YAL013W, strain DEP1, active compounds read low",0.994
same,normalized growth,"locus YBR229C, strain ROT2, active compounds read low",0.977
same,normalized growth,[1],1.01
same,normalized growth,"locus YDL134C, strain PPH21, active compounds read low",0.813 (active)
same,normalized growth,"locus YDR150W, strain NUM1, active compounds read low",0.971
same,normalized growth,"locus YEL061C, strain CIN8, active compounds read low",0.85 (active)
same,normalized growth,"locus YGR078C, strain PAC10, active compounds read low",0.993
same,normalized growth,[2],0.461 (active)
same,normalized growth,"locus YHR087W, strain rtc3, active compounds read low",0.992
same,normalized growth,"locus YJL187C, strain SWE1, active compounds read low",0.994
same,normalized growth,"locus YJR043C, strain POL32, active compounds read low",1.01
same,normalized growth,"locus YJR075W, strain HOC1, active compounds read low",0.979
same,normalized growth,"locus YKL190W, strain CNB1, active compounds read low",0.944
same,normalized growth,"locus YLR039C, strain RIC1, active compounds read low",0.734 (active)
same,normalized growth,"locus YLR058C, strain SHM2 (second series), active compounds read low",0.991
same,normalized growth,"locus YLR085C, strain ARP6, active compounds read low",0.615 (active)
same,normalized growth,"locus YLR262C, strain YPT6, active compounds read low",0.803 (active)
same,normalized growth,"locus YML094W, strain GIM5, active compounds read low",0.831 (active)
same,normalized growth,"locus YMR219W, strain ESC1, active compounds read low",0.989
same,normalized growth,"locus YMR263W, strain SAP30, active compounds read low",0.992
same,normalized growth,"locus YMR307W, strain GAS1, active compounds read low",0.526 (active)
same,normalized growth,"locus YNL153C, strain GIM3, active compounds read low",1.01
same,normalized growth,"locus YNL298W, strain CLA4 (second series), active compounds read low",0.807 (active)
same,normalized growth,"locus YNL322C, strain KRE1, active compounds read low",0.992
same,normalized growth,"locus YNR030W, strain Alg12, active compounds read low",0.875 (active)
same,normalized growth,"locus YOL006C, strain TOP1, active compounds read low",0.535 (active)
same,normalized growth,"locus YPL055C, strain LGE1, active compounds read low",0.973
same,normalized growth,"locus YPL241C, strain CIN2, active compounds read low",0.819 (active)
same,normalized growth,"locus YPR135W, strain CTF4, active compounds read low",0.66

# Source: PubChem BioAssay AID1159580 (chemical genetic matrix, 2015)
